The whole screen tested about 48,000 compounds, of which about 13,000 (27%) showed an effect of 50% or more. The list shows a part of the results.

The subject of this experiment is Wolbachia pipientis. Nature of the experiment: Anti-Wolbachia Cell-Based Screen. The class given is functional. More on the design: scale not given: in the data most compounds retested in dose-response had high values. To be noted: 5 µM.
On to `CO[C@H]1CCN(C2CCOCC2)C[C@@H]1Cc1ccccc1.O=C(O)C(F)(F)F`, for which the “Percent Effect” value is given as -3.139%. As to `CC(NC(=O)NCc1ccc(Cl)cc1)c1ccccn1` (centres undefined), the “Percent Effect” value was found to be 9.197%.

As to `O=C1CCCCN1CSc1nnnn1-c1ccc(Cl)cc1`, the “Percent Effect” value is reported as -1.778%. Regarding `CN1C(=O)CCc2cc(NC(=O)C3CCCC3)ccc21`, the “Percent Effect” value was -13.79%. Then `Cc1ccc(N2CCCc3sc(C(=O)NCCC#N)nc32)nn1.O=C(O)C(F)(F)F`, with -4.317%; and `O=C(NC1CC1)c1ccnc(N2CCOC(c3ccc(Cl)cc3)C2)c1` (centres undefined), with -21.25%; and `Cc1cc(C)n(CC2CN(CCC(=O)NC3CCCCC3)CCO2)n1` (centres undefined), with 118.1%. As to `CCN(CC)Cc1ccccc1NC(=O)N(C)Cc1ccc(OC)cc1`, the “Percent Effect” value is reported as -34.67%. For `CCn1ncc(S(=O)(=O)N2CCCC3(CC=CNC3=O)C2)c1C` (centres undefined), the “Percent Effect” value turned out to be 120.2%. For `O=C(O)C(F)(F)F.O=C([C@@H]1COC[C@H]2CN(C3CCCC3)C[C@H]21)N1CCCCO1`, the “Percent Effect” value is 2.547%. In the case of `CCOC(=O)C1(CCOC)CCCN(Cc2nccn2CC)C1` (centres undefined), the “Percent Effect” value stood at -2.653%. Then `COCCN(C)CCN1CC2(CCN(C3CCOCC3)CC2)OC1=O`, with -18.87%; and `N#CCCCS(=O)(=O)NC1(c2ccc(F)cc2)CC1`, with 94.21%; and `O=C(COCC1CC1)N1CCCC(n2ccnc2)C1` (centres undefined), with 8.162%. In the case of `Cc1ccc(CN2CCOC3(CCCN(c4cccc(F)c4)C3)C2)o1.O=C(O)C(F)(F)F.O=C(O)C(F)(F)F` (centres undefined), the “Percent Effect” value stood at -11.31%. Then `CN(Cc1ccco1)Cc1cncc2c1CCN(Cc1ccoc1)C2.Cl.Cl.Cl`, with 96.91%; and `O=C(Nc1ccccc1)C1=NOC2(CCCN(C(=O)N3CCCC3)C2)C1` (centres undefined), with 131.1%. Then `CC(NCC1CCN(CCO)CC1)c1ccc(F)c(Cl)c1` (centres undefined), with 2.095%; and `CS(=O)(=O)N1CCCC12CCCN(S(=O)(=O)c1ccc(F)cc1)C2` (centres undefined), with -4.23%; and `CC(NCc1cnc(C2CCC2)s1)c1cccc(-n2ccnc2)c1` (centres undefined), with -10.94%. As for `Cc1cnc(N2CCC3(CCCN(c4ccc(C)nn4)C3)C2)nc1` (centres undefined), the figure is -1.521%; as for `CC1=Nc2c(c(O)nn2C(C)C)C(c2cccnc2)S1` (centres undefined), 138.8%; as for `c1cnc(N2CCC(C3CCN(CCCn4cccn4)C3)CC2)nc1` (centres undefined), 5.409%. `CN(C)C(=O)COC[C@]12COC[C@H]1CN(C1CCCC1)C2.O=C(O)C(F)(F)F`: the “Percent Effect” value was 91.16%.

On to `CCO[C@H]1CC[C@H]2[C@H]1OCCN2C(=O)CC1=CCCCC1`, for which the “Percent Effect” value is 80.53%. On to `O=C(O)C(F)(F)F.O=C([C@H]1C[C@@H]2CCN(C3CCOCC3)C[C@H]2O1)N1CCCC1`, for which the “Percent Effect” value was 103.9%. Then `O=c1c2cccnc2cnn1CC(O)c1cccc(C(F)(F)F)c1` (centres undefined), with 6.556%; and `CC(NC(=O)CCc1nc(-c2nnc[nH]2)no1)c1ccc(F)cc1F` (centres undefined), with 1.12%; and `NC(=O)Cn1cc(NC(=O)NCC2CCN(c3ccccc3)C2)cn1` (centres undefined), with 6.849%. As to `Cn1nc(C#N)c2c1CN(C(=O)c1c[nH]cn1)CCC2`, the “Percent Effect” value is -11.9%. Regarding `Cc1cc(N2CCCN(C(=O)Cc3cccnc3)CC2)ccn1`, the “Percent Effect” value is -24.68%.

On to `Cn1nc(C(=O)N2CCCC(n3cncn3)C2)ccc1=O` (centres undefined), for which the “Percent Effect” value is -5.25%. As to `O=C1COc2c(cccc2C(=O)N2CCCC2Cn2cccn2)N1` (centres undefined), the “Percent Effect” value stood at -10.2%. Regarding `O=C(CCOc1ccc(F)cc1)N1CCCC1Cn1cccn1` (centres undefined), the “Percent Effect” value turned out to be 126.4%. As for `COc1ccc(-c2nccn2CCN2CCCCC2)c(OC)c1OC`, the “Percent Effect” value is listed as -1.363%. Regarding `CC(NC(=O)NCCCn1cccn1)c1cccnc1` (centres undefined), the “Percent Effect” value was 14.81%. Then `O=C(N[C@H]1CCCC[C@@H]1O)c1ccc2nc(-c3ccccc3)[nH]c2c1`, with 121.7%.

Consider `NC(=O)CC1CCN(c2ncnc3cccc(F)c23)CC1`, for which the “Percent Effect” value was 0.8232%. Turning to `CN(Cc1ccco1)C(=O)CN1CCOC(Cn2cccn2)C1` (centres undefined), the “Percent Effect” value turned out to be 126.4%. For `CCCNC(=O)C(C)Nc1ccc(OCC)cc1` (stereo not drawn) [PROPETAMIDE], the “Percent Effect” value came out at -10.93%. For `CS(=O)(=O)N1CCC(Oc2ccc(C(=O)NCC3CCC3)cc2Cl)CC1`, the “Percent Effect” value is recorded as -2.678%. Turning to `COc1cccc(C(=O)NCC2CCN(C(=O)c3ccoc3)CC2)c1`, the “Percent Effect” value is reported as -1.127%. On to `O=C(NC[C@H]1OC[C@@H](NC2CCCC2)[C@@H]1O)C1CCCC1`, for which the “Percent Effect” value was 10.82%. Regarding `CCC(C(=O)NC1(C(N)=O)CCCC1)n1cccn1` (centres undefined), the “Percent Effect” value came to -7.452%. With `COc1c(CNCc2nnc3n2CCCCC3)c(C(C)C)nn1C.Cl`, the “Percent Effect” value is listed as 3.985%. `Cc1cnn(CC2CN(Cc3nnc(C(C)C)o3)CCO2)c1` (centres undefined): the “Percent Effect” value was determined as 101.2%. Then `N#CCCCn1nnc(C2(NC(=O)c3ccccc3)CCCC2)n1`, with -18.68%; and `CC(C)CNC(=O)[C@H]1CCS(=O)(=O)[C@@H]2CN(Cc3ccc(F)cc3)C[C@H]12.O=C(O)C(F)(F)F`, with 118.4%; and `CN(Cc1nc(-c2ccco2)no1)C1CCCN(c2cccnn2)C1` (centres undefined), with 4.985%. As for `CCOc1cccc(NC(=O)c2cc[nH]n2)n1`, the “Percent Effect” value is given as 87.66%. In the case of `CN(C(=O)c1cccc(C(=O)NCC(F)(F)F)c1)c1ccccc1`, the “Percent Effect” value stood at -5.375%. As for `O=C(C1CCCc2[nH]ncc21)N1CCCC2(C1)OCCO2` (centres undefined), the figure is 23.68%. As to `Cc1cnccc1N1CCCN(Cc2ccc(-c3cc[nH]n3)o2)CC1`, the “Percent Effect” value is 39.38%. As for `Cc1ccc2nc(C3CCCN3Cc3scnc3C)[nH]c2c1` (centres undefined), the “Percent Effect” value stood at -7.773%.
